Test results: PubChem BioAssay (EPA / NIEHS)
The source made the active and inactive calls. Rule for the calls: active = hit-call score of the fitted dose curve at least 0.9, where 1 is the maximum; inactive = score below 0.9.

Each compound was assayed on Hypoxia-inducible factor 1-alpha (Homo sapiens) (UniProt Q16665) (assay: LTEA_HepaRG_HIF1A: Life Technologies and Expression Analysis (LTEA) Assay for Hypoxia-inducible factor 1 (HIF1A) Trancription factor using HepaRG (AID 2283503;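 note: HIF1A transcript by TaqMan qRT-PCR normalized to ACTB GAPDH and POLR2A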)). Settings: mRNA level, 48 h; actives raise or lower the signal.
Protocol: LTEA_HepaRG is a cell based, multiplexed-readout assay that uses HepaRG, a human liver cell line, with measurements taken at 48 hours after chemical dosing on a 96-well plate.LTEA_HepaRG_HIF1A is one of 102 assay component(s) measured in the LTEA HepaRG cell culture assay. It is a marker of Cell proliferation, survival, death.Data from the assay component LTEA_HepaRG_HIF1A was analyzed into 1 endpoint. This assay endpoint, LTEA_HepaRG_HIF1A, was analyzed with bidirectional fitting relative to DMSO as the negative control and baseline of activity. Using a type of inducible reporter, measures of mRNA induction for gain or loss-of-signal activity can be used to understand regulation of transcription factor activity. To generalize the intended target to other relatable targets, this assay endpoint is annotated to the dna binding intended target family, where the subfamily is basic helix-loop-helix protein.
A total of 1060 chemcials from the ToxCast library were tested in eight-point concentration-response experiments. Cell culture and cytotoxicity assays were conducted at Thermo Fisher Scientific's Custom Services facility (Madison, WI). A single lot of human HepaRG cells (Thermo Fisher Scientific, Frederick, MD) was used for the cell culture experiments. 96-well format collagen type I coated plates of human HepaRG cells were prepared using established methods. Briefly, cryopreserved HepaRG cells were thawed, plated at a density of approximately 100,000 cells/well in HepaRG Thaw, Plate, and General Purpose media (HPRG770, Thermo Fisher Scientific), and incubated for 48 hours. 0.5% DMSO was selected as vehicle control to balance the requisite need of DMSO in HepaRG cultures to maintain differentiation (for example, baseline metabolism, proportions of hepatocytes vs. cholangiocytes), while enabling further hepatic receptor pathway activation (for example, PXR and CAR) in response to chemical exposure. 48 hours after plating, the culture medium was replaced with HepaRG Serum-Free Incudtion Media. Cells were exposed to each test chemical in duplicate and maintained in CO2 incubators for another 48 hours. Chemical plates were thawed to room temperature and 200x concentrations of treatment groups were prepared. 8-point conentration-reponse curves were made with the highest exposure at 100 uM, followed by half-log dilutions, all in 0.5% DMSO. Each test plate contained variouse controls, induction positive controls (1mM phenobarbital), cytotoxicity positive controls ([…] aflatoxin B1), vehicle controls (0.5% DMSO), and total lysis controls (0.5% DMSO). Cell morphology images were taken using an Essen IncuCyte FLR automated microscope, with six 96-well plates imaged in about 24 minutes. Images were captured and exported and JPEG files. Spent culture media was transfered to black-well plates for the LDH assay, and remaining media was sorted at -80 C for later use. Cells were treated with RLT buffer and frozen until shipped for gene expression analysis. Total RNA was isolated from the cell suspension in 75 uL of Buffer RLT (Qiagen, Germantown, MD 20874) by Quintiles/Expression Analysis (Durham, NC) using a custom isolation procedure. Total RNA from each plate well was transferred to a preamplification plate. Fluidigm's 96.96 Dynamic ArrayTM (Fluidigm, Amsterdam, the Netherlands) technology was used for gene expression analyses by quantitative reverse transcription polymerase chain reaction (qRT-PCR, performed by Quintiles/Expression Analysis, Durham, NC)89. Standard TaqManTM Assays (Applied Biosystems/ThermoFisher Scientific, Foster City, CA) were used to assess the expression of 93 genes selected based on their selectivity and sensitivity to important hepatic receptors known to be modulated by environmental chemicals; importance in human hepatocyte functionality; and hepatotoxicity. […]

Sequence of Hypoxia-inducible factor 1-alpha (Homo sapiens) (Q16665 whole entry, looked up): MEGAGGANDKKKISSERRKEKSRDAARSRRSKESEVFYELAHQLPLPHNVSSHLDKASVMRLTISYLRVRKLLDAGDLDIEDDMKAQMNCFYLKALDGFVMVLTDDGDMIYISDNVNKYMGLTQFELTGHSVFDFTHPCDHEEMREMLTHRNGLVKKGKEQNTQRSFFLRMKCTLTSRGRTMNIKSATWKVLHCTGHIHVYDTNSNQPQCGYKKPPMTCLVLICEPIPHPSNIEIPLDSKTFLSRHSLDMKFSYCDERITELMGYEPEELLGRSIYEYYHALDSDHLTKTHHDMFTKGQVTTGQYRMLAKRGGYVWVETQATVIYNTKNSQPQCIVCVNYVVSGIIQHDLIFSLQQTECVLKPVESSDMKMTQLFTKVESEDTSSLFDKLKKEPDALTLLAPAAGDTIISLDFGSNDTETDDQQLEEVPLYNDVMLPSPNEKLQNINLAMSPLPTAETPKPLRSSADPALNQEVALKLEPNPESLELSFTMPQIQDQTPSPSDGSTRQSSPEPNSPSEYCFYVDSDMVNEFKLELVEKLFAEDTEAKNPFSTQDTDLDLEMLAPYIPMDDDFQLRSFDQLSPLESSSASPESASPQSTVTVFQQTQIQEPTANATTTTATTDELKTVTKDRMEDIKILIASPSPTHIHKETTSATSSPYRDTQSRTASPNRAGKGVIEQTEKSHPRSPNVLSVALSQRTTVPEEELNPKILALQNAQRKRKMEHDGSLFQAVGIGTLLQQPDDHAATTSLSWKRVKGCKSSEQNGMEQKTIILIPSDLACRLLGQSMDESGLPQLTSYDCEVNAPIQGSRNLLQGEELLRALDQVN

**Q.** With `C[Si]1(C)O[Si](C)(C)O[Si](C)(C)O[Si](C)(C)O1` as the compound, how does the outcome read?
**A.** Its outcome is “inactive”.

**Q.** `CN1CCCC1=O` was tested. Which outcome did it give?
**A.** Its outcome is “inactive”.

**Q.** `COc1ccc2c(c1)c(CC(=O)O)c(C)n2C(=O)c1ccc(Cl)cc1` was tested. Which outcome did it give?
**A.** Its outcome is “inactive”.

**Q.** For `COc1cc(-c2nc(NC(=O)c3cc4cc(C)cc(C)c4n3CC(=O)O)sc2CCC2CCCCC2)c(OC)cc1Cl`, which AC50 is on record?
**A.** The AC50 was 11 µM (active).

**Q.** `COC(=O)c1ccc(O)cc1` was tested. Which outcome did it give?
**A.** The outcome was “inactive”.

**Q.** How did the outcome turn out when `O=[N+]([O-])C(CO)(CO)CO` was run?
**A.** Its outcome is “inactive”.

**Q.** Which outcome does the source give for `CC(CO)OC(C)CO` (stereo not given) (tested in a mixture with another compound) here?
**A.** Its outcome is “inactive”.

**Q.** `COc1ccc(S(=O)(=O)N2C(=O)[C@@](c3ccccc3OC)(N3C[C@H](O)C[C@H]3C(=O)N(C)C)c3cc(Cl)ccc32)c(OC)c1` was tested. Which AC50 did it give?
**A.** Its AC50 is 69.1 µM (active).

**Q.** How did the outcome turn out when `CCCCc1ccc2c(n1)[C@@H](c1ccc(OC)cc1C[C@H](C)C(=O)O)[C@H](C(=O)O)[C@H]2c1ccc2c(c1)OCO2` was run?
**A.** Its outcome is “inactive”.

**Q.** `CCCCCCC(=O)OCC` was tested. Which outcome did it give?
**A.** The outcome was “inactive”.

**Q.** How did the outcome turn out when `NCCO` was run?
**A.** Its outcome is “inactive”.

**Q.** `CCCCC(CC)COC(=O)CC(C(=O)OCC(CC)CCCC)S(=O)(=O)O` (stereo not given) was tested. Which outcome did it give?
**A.** Its outcome is “inactive”.

**Q.** How did the outcome turn out when `CCCCCCCCCCCCCCCCCC(=O)O` was run?
**A.** The outcome was “inactive”.

**Q.** Which outcome does the source give for `CCCCOC(=O)CCCCCCCCC(=O)OCCCC` here?
**A.** Its outcome is “inactive”.

**Q.** Which outcome does the source give for `CCCCN(CCCC)CCCC` here?
**A.** The outcome was “inactive”.

**Q.** Which outcome does the source give for `C[C@]12C=CC(=O)C=C1CC[C@@H]1[C@@H]2C(=O)C[C@@]2(C)[C@H]1CC[C@]2(O)C(=O)CO` here?
**A.** The outcome was “inactive”.

**Q.** For `CC1(C)CC(N=C=O)CC(C)(CN=C=O)C1` (stereo not given), which outcome is on record?
**A.** Its outcome is “inactive”.

**Q.** `O=C(OCCCCCOC(=O)c1ccccc1)c1ccccc1` was tested. Which outcome did it give?
**A.** The outcome was “inactive”.

**Q.** How did the outcome turn out when `CC(=O)C(C)=CC1C(C)=CCCC1(C)C` (stereo not given) was run?
**A.** The outcome was “inactive”.

**Q.** Which outcome does the source give for `CC1(C)NC(=O)NC1=O` here?
**A.** The outcome was “inactive”.

**Q.** Which outcome does the source give for `CC=Cc1ccc(O)c(OC)c1` here?
**A.** The outcome was “inactive”.

**Q.** With `Cc1ccc(C)c(C)c1` as the compound, how does the outcome read?
**A.** Its outcome is “inactive”.

**Q.** `FC(F)(F)C(F)(F)C(F)(F)C(F)(F)C(F)(F)C(F)(F)CCI` was tested. Which outcome did it give?
**A.** Its outcome is “inactive”.

**Q.** With `COCCOC[C@H](CC1(C(=O)NC2CCC(C(=O)O)CC2)CCCC1)C(=O)Oc1ccc2c(c1)CCC2` (stereo not given in full) as the compound, how does the outcome read?
**A.** The outcome was “inactive”.

**Q.** How did the outcome turn out when `Cc1cc(=O)[nH]c(=S)[nH]1` was run?
**A.** Its outcome is “inactive”.

**Q.** How did the outcome turn out when `Oc1ccc2c(c1)OC[C@@H](N1CCC(O)(c3ccc(F)cc3)CC1)[C@H]2O` was run?
**A.** The outcome was “inactive”.

**Q.** `NCC1(Cc2noc(=O)[nH]2)CCCCC1` was tested. Which outcome did it give?
**A.** The outcome was “inactive”.

**Q.** Which outcome does the source give for `CCNc1cccc(C)c1` here?
**A.** The outcome was “inactive”.

**Q.** For `CCCCCCCCCCCCCCCC`, which outcome is on record?
**A.** The outcome was “inactive”.

**Q.** Which outcome does the source give for `CN[C@H]1CC[C@@H](c2ccc(Cl)c(Cl)c2)c2ccc(S(N)(=O)=O)cc21` here?
**A.** Its outcome is “inactive”.

**Q.** For `Clc1cc(Cl)c(Cl)cc1Cl`, which outcome is on record?
**A.** The outcome was “inactive”.

**Q.** `COc1cc(C=O)ccc1O` was tested. Which outcome did it give?
**A.** The outcome was “inactive”.

**Q.** With `CCCCCCCCCCO` as the compound, how does the outcome read?
**A.** The outcome was “inactive”.

**Q.** How did the outcome turn out when `COc1ccc(C)cc1N` was run?
**A.** Its outcome is “inactive”.

**Q.** `O=C(O)CCCCC(=O)O` was tested. Which outcome did it give?
**A.** Its outcome is “inactive”.

**Q.** `C=CCOC(=O)c1ccccc1C(=O)OCC=C` was tested. Which outcome did it give?
**A.** The outcome was “inactive”.

**Q.** `C1CCC(SSC2CCCCC2)CC1` was tested. Which outcome did it give?
**A.** Its outcome is “inactive”.

**Q.** `Cc1nc(-c2ccc3c(c2)CCN(CCC2CCC(NC(=O)/C=C/c4ccc(F)cc4)CC2)CC3)no1` (stereo not given) was tested. Which outcome did it give?
**A.** Its outcome is “inactive”.

**Q.** How did the outcome turn out when `CCCCCCCCCCC` was run?
**A.** The outcome was “inactive”.

**Q.** `CC(=O)OCCOCCOCCOC(C)=O` was tested. Which outcome did it give?
**A.** Its outcome is “inactive”.
